# From PubChem BioAssay (NCATS)
# Inconclusive results are not listed. A call without a number means that no potency is given here. Calls of active or inactive are those of the source. Unless noted, the call rests on the fitted dose curve. Bridge positions count the residues as written; N and C are the ends. Square brackets hold non-standard residues; d marks the D form. Peptide text beside a SMILES is read from it. * marks the point of attachment. ξ: configuration not given here. Octanoyl(6-Me) = CCC(C)CCCCC(=O)*; ξThr(3R) = C[C@@H](O)C(N)C(=O)O; dDab = NCC[C@@H](N)C(=O)O; Dab = NCC[C@H](N)C(=O)O
# Tests used:
# [1] = qHTS for Inhibitors of the Functional Ribonucleoprotein Complex (vRNP) of Lassa (LASV) Arenavirus: LASV Primary Screen - GLuc reporter signal (AID 1347082; calls by dose curve; tested in HEK293 reporter line; further: nearly all actives have a fitted effect of over 60% in size; further: potency means the concentration at half of the fitted maximal effect)
# [2] = qHTS for Inhibitors of the Functional Ribonucleoprotein Complex (vRNP) of Lassa (LASV) Arenavirus: Viability assay - alamar blue signal for LASV Primary Screen (AID 1347083; calls by dose curve; tested in HEK293 reporter line; further: nearly all actives have a fitted effect of over 80% in size; further: potency means the concentration at half of the fitted maximal effect)
# [3] = qHTS for Inhibitors of the Functional Ribonucleoprotein Complex (vRNP) of Lymphocytic Choriomeningitis Arenaviruses (LCMV): Viability assay - alamar blue signal for LCMV Primary Screen (AID 1347085; calls by dose curve; tested in HEK293 reporter line; further: nearly all actives have a fitted effect of over 80% in size)
# [4] = biological target: Nucleoprotein (Lymphocytic choriomeningitis virus (strain Armstrong)) (UniProt P09992); test: qHTS for Inhibitors of the Functional Ribonucleoprotein Complex (vRNP) of Lymphocytic Choriomeningitis Arenaviruses (LCMV): LCMV Primary Screen - GLuc reporter signal (AID 1347086); further: nearly all actives have a fitted effect of over 70% in size; further: potency means the concentration at half of the fitted maximal effect
# Chain of Nucleoprotein (Lymphocytic choriomeningitis virus (strain Armstrong)) (P09992 whole entry, looked up): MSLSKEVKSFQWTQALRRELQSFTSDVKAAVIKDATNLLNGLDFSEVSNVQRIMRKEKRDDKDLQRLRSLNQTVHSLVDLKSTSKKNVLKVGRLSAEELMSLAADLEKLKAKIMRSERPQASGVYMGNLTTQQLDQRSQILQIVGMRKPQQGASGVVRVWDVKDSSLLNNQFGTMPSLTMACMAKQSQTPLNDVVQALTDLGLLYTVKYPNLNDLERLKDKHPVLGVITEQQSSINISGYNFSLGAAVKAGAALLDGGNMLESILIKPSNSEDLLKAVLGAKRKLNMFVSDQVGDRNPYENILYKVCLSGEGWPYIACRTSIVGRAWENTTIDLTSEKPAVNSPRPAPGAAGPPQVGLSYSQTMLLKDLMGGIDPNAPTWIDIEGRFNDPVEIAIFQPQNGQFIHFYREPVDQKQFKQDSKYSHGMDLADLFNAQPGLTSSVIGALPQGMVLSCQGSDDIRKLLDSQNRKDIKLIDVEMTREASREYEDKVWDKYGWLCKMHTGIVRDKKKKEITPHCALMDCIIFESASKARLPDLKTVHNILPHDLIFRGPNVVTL
# [5] = Cytotoxicity counterscreen for inhibitors of SARS-CoV-2 cell entry (AID 1645845); further: nearly all actives have a fitted effect of over 50% in size
# Procedure, shortened: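 Expi293F/hACE2 cells seeded overnight; cpd pin-transferred in DMSO, 1 h preincubation, + media, 48 h 37 C 5% CO2; ATPLite 1step luminescence; normalized to cells and no cells.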
# [6] = Primary qHTS to identify inhibitors of SARS-CoV-2 cell entry (AID 1645846); conditions: activity change, negative = inhibition: at 57.1 µM (top of the series) unless noted; further: nearly all actives have a fitted effect of over 45% in size; further: potency means the concentration at half of the fitted maximal effect
# Procedure, shortened: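 Luminescence readout (Bright-Glo luciferase) 48 h after pseudoparticle addition. HEK293-ACE2 cells, 1500/well; compound pre-incubation 1 h; Normalized to spike PP and bald PP.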
# [7] = test system: CRL-7250; test: qHTS assay to identify novel small-molecules to repurpose for Merkel cell carcinoma treatment (AID 1296009; active means well fitted curve in the direction sought with a large enough effect; an effect the other way counts as inactive or inconclusive; further: nearly all actives have a fitted effect of over 60% in size); conditions: MCC and control cell lines, CellTiter-Glo viability, 72 h; series mostly up to 92 µM
# Procedure, shortened: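 Cells exposed to NPC (8-point) and MIPE (11-point) compound dilutions for 72 hr at 37 degree celsius; viability read by CellTiter-Glo luminescence, normalized to no-cell and DMSO in-plate controls.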
# [8] = biological target: Alpha-galactosidase (Coffea arabica) (UniProt Q42656); test: Counterscreen for Glucocerebrosidase Inhibitors: qHTS Assay for Coffee Bean alpha-Galactosidase at pH 4.5 (AID 957; active means well fitted curve in the direction sought with a large enough effect; an effect the other way counts as inactive or inconclusive)
# Chain of Alpha-galactosidase (Coffea arabica) (Q42656 whole entry, looked up): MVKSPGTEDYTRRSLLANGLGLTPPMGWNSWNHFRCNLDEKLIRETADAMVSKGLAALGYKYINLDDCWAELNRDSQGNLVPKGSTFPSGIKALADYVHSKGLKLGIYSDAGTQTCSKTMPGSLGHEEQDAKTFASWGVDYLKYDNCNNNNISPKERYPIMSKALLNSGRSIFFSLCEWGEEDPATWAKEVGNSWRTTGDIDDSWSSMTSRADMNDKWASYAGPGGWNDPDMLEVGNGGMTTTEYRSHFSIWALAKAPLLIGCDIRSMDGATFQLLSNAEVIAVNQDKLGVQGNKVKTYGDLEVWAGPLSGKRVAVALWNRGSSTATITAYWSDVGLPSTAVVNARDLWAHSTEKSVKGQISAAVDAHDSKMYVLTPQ
# Procedure, shortened: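 Green coffee bean enzyme (2 nM final) was incubated with compounds (0.7 nM to 77 uM) and 4-methylumbelliferyl alpha-D-galactopyranoside (80 uM final) in 50 mM citric acid, 0.005% Tween-20, pH 4.5, 20 min at room temperature; AC50 from Hill fits.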
# [9] = biological target: Alpha-galactosidase (Coffea arabica) (UniProt Q42656); test: Counterscreen for Glucocerebrosidase Inhibitors: qHTS Assay for Coffee Bean alpha-Galactosidase at pH 5.9 (AID 998; active means well fitted curve in the direction sought with a large enough effect; an effect the other way counts as inactive or inconclusive)
# Procedure, shortened: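 Green coffee bean enzyme (2 nM final) was incubated with compounds (0.7 nM–77 uM) and 4-methylumbelliferyl alpha-D-galactopyranoside (80 uM) in citrate buffer pH 5.9, 20 min at room temperature. High-pH stop; fluorescence 365/440 nm; AC50 from Hill fits.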
# [10] = qHTS profiling of the MIPE4 collection as inhibitors of Plasmodium falciparum (3D7) proliferation (AID 743344; call rule not given here); conditions: P. falciparum 3D7 in erythrocytes, SYBR Green DNA fluorescence, 72 h; at 28.5 µM (top of the series) unless noted
# Procedure, shortened: (§1)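 Erythrocytes infected with P. falciparum (0.3% parasitemia, 2.5% hematocrit) incubated with compounds 72 h at 37 C, 5% CO2. Lysis with saponin/Triton buffer containing SYBR Green I, overnight at room temperature in the dark; DNA fluorescence (485/535 nm) normalised to 0.29 uM artemisinin and DMSO.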
# [11] = qHTS profiling of the MIPE4 collection as inhibitors of Plasmodium falciparum (DD2) proliferation (AID 743345; call rule not given here); conditions: P. falciparum Dd2 in erythrocytes, SYBR Green DNA, 72 h; at 28.5 µM (top of the series) unless noted
# Procedure, shortened: as §1
# [12] = qHTS profiling of the MIPE4 collection as inhibitors of Plasmodium falciparum (DD2) proliferation (Rep 2) (AID 743346; call rule not given here); conditions: P. falciparum Dd2 in erythrocytes, SYBR Green DNA, 72 h; at 28.5 µM (top of the series) unless noted
# Procedure, shortened: as §1
# [13] = Confirmatory qHTS to identify inhibitors of SARS-CoV-2 cell entry (AID 1645844); further: potency means the concentration at half of the fitted maximal effect; nearly all actives have a fitted effect of over 45% in size
# Procedure, shortened: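 HEK293-ACE2 cells (Expi293F stably expressing human ACE2) were pretreated with compounds for 1 hr at 37C, then infected with MLV-based particles carrying Wuhan-Hu-1 spike (C-terminal 19-aa truncation). Luciferase luminescence read after 48 hr; normalized to spike PP (100%) and bald PP (0%).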
# [14] = VSVG counterscreen qHTS to identify inhibitors of SARS-CoV-2 cell entry (AID 1645847); further: potency means the concentration at half of the fitted maximal effect; nearly all actives have a fitted effect of over 65% in size
# Procedure, shortened: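 HEK293-ACE2 cells (Expi293F stably expressing human ACE2) were pretreated with compound for 1 h at 37 °C, then infected with MLV-based VSV-G pseudotyped particles for 48 h. Luciferase luminescence was normalized to VSV-G PP and bald PP wells.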
# [15] = Confirmatory qHTS for VERO E6 Cytotoxicity Assay: Counterscreen for SARS-CoV-2 CPE Assay (AID 1508605); further: nearly all actives have a fitted effect of over 60% in size
# [16] = Confirmatory qHTS for activators (rescue) of SARS-CoV-2 Cytopathic Effect (CPE) (AID 1508606); further: potency means the concentration at half of the fitted maximal effect; nearly all actives have a fitted effect of over 70% in size
# [17] = biological target: Nuclear receptor subfamily 1 group I member 3 (Homo sapiens) (UniProt Q14994); test: Primary qHTS for antagonist of constitutive androstane receptor (CAR) against the NCATS DSHEA and TCM libraries (AID 1794836; active means well fitted curve in the direction sought with a large enough effect; an effect the other way counts as inactive or inconclusive)
# Chain of Nuclear receptor subfamily 1 group I member 3 (Homo sapiens) (Q14994 whole entry, looked up): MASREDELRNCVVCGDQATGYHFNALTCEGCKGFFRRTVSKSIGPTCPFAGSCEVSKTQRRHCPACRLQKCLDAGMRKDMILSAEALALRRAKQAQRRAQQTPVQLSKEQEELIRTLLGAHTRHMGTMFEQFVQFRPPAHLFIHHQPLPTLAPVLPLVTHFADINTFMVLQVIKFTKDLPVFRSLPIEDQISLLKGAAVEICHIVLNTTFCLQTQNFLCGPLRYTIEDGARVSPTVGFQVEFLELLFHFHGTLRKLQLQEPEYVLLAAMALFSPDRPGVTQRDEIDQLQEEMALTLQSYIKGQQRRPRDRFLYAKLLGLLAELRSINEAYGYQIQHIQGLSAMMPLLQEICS
# Procedure, shortened: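 HepG2 cells stably carrying hCAR and a CYP2B6 luciferase reporter (2,500 cells/well) attached for 5 h, then received compounds with 48 uM CITCO for 24 h at 37C. ONE-Glo luminescence read antagonism; CellTiter-Fluor (405/540 nm) gave viability.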
# [18] = KB-8-5-11 P-gp reporter qHTS against the NCATS DSHEA and TCM libraries (AID 1919977; active means well fitted curve in the direction sought with a large enough effect; an effect the other way counts as inactive or inconclusive)
# Procedure, shortened: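 P-gp-overexpressing KB-8-5-11 cells (500/well) were plated in colchicine-free DMEM with 10% FBS, attached ~4 h, then exposed to substance titrations for ~72 h at 37C. Viability was read by CellTiter-Glo luminescence.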
smiles,measurement,setting,value
CC1=C(C(=O)Nc2cc3cn[nH]c3cc2F)C(c2ccc(C(F)(F)F)cc2)CC(=O)N1 (stereo not drawn),Potency,[1],inactive
same,Potency,[2],inactive
same,Potency,[3],inactive
same,Potency,[4],inactive
same,Potency,[5],inactive
same,"activity change, negative = inhibition",[6],-23.5%
same,Potency,[7],inactive
COc1ccc(-c2cc(=O)c3c(O)cc(O)cc3o2)cc1O,Potency,[1],24.3 µM (active)
same,Potency,[4],24.3 µM (active)
same,Potency,[5],inactive
same,Potency,[6],inactive
same,Potency,[7],inactive
CS(=O)(=O)c1ccc(-c2cnc(N)c(C(=O)Nc3ccccc3)n2)cc1,Potency,[1],inactive
same,Potency,[4],inactive
same,"activity change, negative = inhibition",[6],-1.17%
same,Potency,[7],inactive
CN(C)CC[C@H](c1ccc(Cl)cc1)c1ccccn1,outcome,[8],inactive
same,outcome,[9],inactive
same,Potency,[1],inactive
same,Potency,[3],inactive
same,Potency,[4],inactive
same,Potency,[7],inactive
Nc1ncnc2c1ncn2[C@@H]1O[C@@H](CO)[C@H](O)[C@H]1O,Potency,[1],inactive
same,Potency,[2],inactive
same,Potency,[4],inactive
same,Potency,[7],inactive
CC=CCC(C)C(O)C1C(=O)NC(CC)C(=O)N(C)CC(=O)N(C)C(CC(C)C)C(=O)NC(C(C)C)C(=O)N(C)C(CC(C)C)C(=O)NC(C)C(=O)NC(C)C(=O)N(C)C(CC(C)C)C(=O)N(C)C(CC(C)C)C(=O)N(C)C(C(C)C)C(=O)N1C (stereo not drawn),Potency,[2],inactive
same,Potency,[4],13.7 µM (active)
same,Potency,[7],inactive
CC1(C)CC(O)CC(C)(C)N1[O],"parasite growth, % of DMSO control",[10],99.3%
same,"parasite growth remaining, % of DMSO control (lower = more inhibition)",[11],97.3%
same,"parasite growth, % of control (lower = inhibition)",[12],73%
same,Potency,[1],inactive
same,Potency,[2],inactive
same,Potency,[4],inactive
same,Potency,[7],inactive
O=C(O)c1ccc(Nc2ncc3c(n2)-c2ccc(Cl)cc2C(c2c(F)cccc2F)=NC3)cc1,Potency,[1],inactive
same,Potency,[2],10.9 µM (active)
same,Potency,[4],inactive
same,Potency,[13],0.242 µM (active)
same,Potency,[5],inactive
same,Potency,[14],1.08 µM (active)
same,Potency,[7],inactive
COc1cccc([C@@H](C)NCCCc2ccccc2Cl)c1,Potency,[1],inactive
same,Potency,[2],inactive
same,Potency,[4],inactive
same,Potency,[15],inactive
same,Potency,[16],10 µM (active)
same,Potency,[6],22.4 µM (active)
same,Potency,[7],inactive
CN(C)C(=O)[C@H](O)[C@H](Cc1ccccc1)NC(=O)c1cc2cc(Cl)ccc2[nH]1,Potency,[1],inactive
same,Potency,[3],inactive
same,Potency,[4],inactive
same,Potency,[5],inactive
same,"activity change, negative = inhibition",[6],-8.95%
same,Potency,[7],inactive
NC(=O)c1ccc2nc(-c3ccc(Oc4ccc(Cl)cc4)cc3)[nH]c2c1,Potency,[2],0.769 µM (active)
same,Potency,[4],inactive
same,Potency,[7],inactive
CC(C)(OCc1nn(Cc2ccccc2)c2ccccc12)C(=O)O,Potency,[1],inactive
same,Potency,[5],inactive
same,Potency,[6],inactive
same,Potency,[7],inactive
Cc1cc2nc3c(=O)[nH]c(=O)nc-3n(CC(O)C(O)C(O)CO)c2cc1C (stereo not drawn),Potency,[1],inactive
same,Potency,[2],inactive
same,Potency,[5],inactive
same,Potency,[6],inactive
same,Potency,[17],inactive
same,outcome,[18],inactive
same,Potency,[7],inactive
C[C@@H]1CN(Cc2ccc(F)cc2)[C@@H](C)CN1C(=O)c1cc2c(C(=O)C(=O)N(C)C)cn(C)c2cc1Cl,Potency,[1],inactive
same,Potency,[4],30.6 µM (active)
same,Potency,[5],inactive
same,"activity change, negative = inhibition",[6],-24.1%
same,Potency,[7],inactive
C[C@@H]1[C@H](C)CC[C@]2(C(=O)O)CC[C@]3(C)C(=CC[C@@H]4[C@@]5(C)CC[C@H](O)C(C)(C)[C@H]5CC[C@]43C)[C@@H]12,Potency,[1],inactive
same,Potency,[2],35.2 µM (active)
same,Potency,[4],inactive
same,Potency,[7],inactive
CCC(C)CCCCC(=O)N[C@@H](CCN)C(=O)NC(C(=O)N[C@H](CCN)C(=O)N[C@@H]1CCNC(=O)C([C@@H](C)O)NC(=O)[C@@H](CCN)NC(=O)[C@@H](CCN)NC(=O)[C@@H](CC(C)C)NC(=O)[C@H](Cc2ccccc2)NC(=O)[C@H](CCN)NC1=O)[C@@H](C)O (stereo partly drawn) ({Octanoyl(6-Me)}-[Dab][ξThr(3R)][dDab][dDab][Dab]F[dL][dDab][dDab][ξThr(3R)]; lactam 4-C),Potency,[1],inactive
same,Potency,[5],inactive
same,Potency,[6],inactive
same,Potency,[7],inactive
